The values that follow come from paper PMC4336329 (PLoS ONE, 2015).

Hit rate of the full screen: of about 310,000 compounds, about 14,000 (4.5%) showed an effect of 50% or more. The effect is printed as a negative number. The list comes from a sample in which strong results are over-represented; it also holds similar structures and randomly drawn compounds.
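Also: peak tail current of the secondary pulse compared with the same well before compound.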

human ether-à-go-go-related gene (hERG) potassium channel, sequence (Q12809 whole entry, looked up): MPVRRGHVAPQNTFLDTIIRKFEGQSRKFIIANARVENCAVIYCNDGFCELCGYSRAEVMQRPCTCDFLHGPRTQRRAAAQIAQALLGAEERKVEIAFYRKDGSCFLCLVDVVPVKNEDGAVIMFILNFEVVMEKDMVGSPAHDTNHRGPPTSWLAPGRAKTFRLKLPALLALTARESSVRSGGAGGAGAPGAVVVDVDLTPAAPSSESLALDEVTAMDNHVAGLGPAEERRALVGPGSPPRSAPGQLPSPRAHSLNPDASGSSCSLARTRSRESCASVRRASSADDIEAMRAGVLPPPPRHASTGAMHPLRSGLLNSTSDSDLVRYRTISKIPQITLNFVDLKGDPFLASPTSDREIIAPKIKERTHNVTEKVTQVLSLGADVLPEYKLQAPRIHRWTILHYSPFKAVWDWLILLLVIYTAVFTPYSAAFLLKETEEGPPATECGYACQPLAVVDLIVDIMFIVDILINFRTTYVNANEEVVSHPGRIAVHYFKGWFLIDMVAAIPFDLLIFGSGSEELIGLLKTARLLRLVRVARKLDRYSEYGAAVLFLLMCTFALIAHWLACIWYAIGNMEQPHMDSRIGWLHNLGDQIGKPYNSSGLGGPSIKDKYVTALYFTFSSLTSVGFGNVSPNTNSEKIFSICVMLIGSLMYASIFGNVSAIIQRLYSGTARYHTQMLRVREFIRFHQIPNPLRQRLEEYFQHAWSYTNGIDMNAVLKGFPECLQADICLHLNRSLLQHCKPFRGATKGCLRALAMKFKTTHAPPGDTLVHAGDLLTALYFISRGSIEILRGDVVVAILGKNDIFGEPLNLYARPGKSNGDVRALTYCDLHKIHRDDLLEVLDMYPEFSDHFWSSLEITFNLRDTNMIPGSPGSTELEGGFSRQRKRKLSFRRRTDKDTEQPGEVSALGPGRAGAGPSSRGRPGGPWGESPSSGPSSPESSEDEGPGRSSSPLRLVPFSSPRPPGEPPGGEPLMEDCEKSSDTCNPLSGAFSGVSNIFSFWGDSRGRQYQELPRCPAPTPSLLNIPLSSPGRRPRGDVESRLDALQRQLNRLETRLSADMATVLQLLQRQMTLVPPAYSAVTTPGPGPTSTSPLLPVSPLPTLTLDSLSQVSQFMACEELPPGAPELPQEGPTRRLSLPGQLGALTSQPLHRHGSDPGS

This assay concerns the target human ether-à-go-go-related gene (hERG) potassium channel (human, UniProt Q12809). Briefly: primary screen, population patch clamp on CHO cells stably expressing hERG; higher = less effect of the substance.
For `Cc1noc(NC(=O)c2ccccc2C(F)(F)F)c1C#N`, the “hERG current change (%, negative = inhibition) at 10uM” value is reported as -46%. The result for `CCCc1nnc(NC(=O)c2cc(OC)cc(OC)c2)s1` reads -4.25%. Regarding `CCCn1c(O)c(CN2CCCCC2)c(C)c(C#N)c1=O`, the “hERG current change (%, negative = inhibition) at 10uM” value is given as 15.5%. The result for `N#CCCn1ncn(-c2ccccc2)c1=S` reads 1.22%; that for `Cn1cc(-c2ccccc2C(N)=O)c(=O)c2ccccc21`, 5.37%. The result for `CCCN(CCC)CCCNC(=O)c1ccc2c(Cl)c3c(nc2c1)CCC3` reads -29.1%; that for `O=C(CCCn1c(SCC(=O)c2ccc(Cl)cc2)nc2ccccc2c1=O)NCc1ccco1`, 3.21%. The result for `O=C(CCCOC(=O)c1ccc(O)cc1O)c1ccc(F)cc1` reads -11.6%; that for `CC(=O)NC1=C(Nc2ccc(N(C)C)cc2)C(=O)c2ccccc2C1=O`, -9.79%. As to `Cc1ccccc1C(=O)NC(=S)NCC1CCCO1` (stereo not shown), the “hERG current change (%, negative = inhibition) at 10uM” value came out at 12%. The same measure for `COc1cccc(C(C(=O)NCC2CCCO2)N(C(=O)Cn2nnc3ccccc32)c2ccc(NC(C)=O)cc2)c1OC` (stereo not shown): 6.49%; for `COc1cc(/C=C2\S/C(=N/S(=O)(=O)c3ccccc3)NC2=O)c([N+](=O)[O-])cc1OC`: 4.25%; for `O=C(NNc1ccnc2cc(Cl)ccc12)C1CCCCC1`: 16.1%. The same measure for `Cc1cccc(Cn2c(Cc3ccccc3)nc3ccccc32)c1`: -24.6%; for `COc1ccc(S(=O)(=O)N2CCN(Cc3cc(OC)c(OC)cc3OC)CC2)cc1.O=C(O)C(=O)O`: -11.5%.

As to `COc1ccc(CCNC(=O)c2cc3c(=O)n4cccc(C)c4nc3s2)cc1OC`, the “hERG current change (%, negative = inhibition) at 10uM” value is reported as 21.3%.

Consider `O=C(Nc1cccnc1)c1cc([N+](=O)[O-])ccc1Cl`, for which the “hERG current change (%, negative = inhibition) at 10uM” value is -0.51%. The same measure for `O=C(CNC(=O)c1ccc(Cl)cc1)c1ccc(Cl)cc1`: 7.28%. On to `Cc1ccc(C)c(N2CCN(C(=O)c3ccc4nsnc4c3)CC2)c1`, for which the “hERG current change (%, negative = inhibition) at 10uM” value is -1.44%. The result for `N#Cc1cc(Sc2ccccn2)c([N+](=O)[O-])cc1C#N` reads -18.9%.

Turning to `OCC1(Cc2ccccc2F)CCCN(Cc2c(F)ccc(F)c2F)C1` (stereo not shown), the “hERG current change (%, negative = inhibition) at 10uM” value is -55.5%. On to `COc1cc(OC)cc(-c2cc3nc(C)c(CCC(=O)NC(C)CCc4ccco4)c(C)n3n2)c1` (stereo not shown), for which the “hERG current change (%, negative = inhibition) at 10uM” value was -58.4%. `CN1CCN(c2ccc(NC(=O)c3ccc(-c4cccc([N+](=O)[O-])c4)o3)cc2)CC1`: the “hERG current change (%, negative = inhibition) at 10uM” value is on record as 5.35%.

Consider `COc1ccc(/C=N/Nc2ncc(C(F)(F)F)cc2Cl)c(OC)c1OC`, for which the “hERG current change (%, negative = inhibition) at 10uM” value stood at -1.15%.

For `CC(CCc1ccccc1)NC(=O)C1CCCN(c2nnc(-n3cccc3)s2)C1` (stereo not shown), the “hERG current change (%, negative = inhibition) at 10uM” value is -11.2%. The result for `CC(C)(C)NCCCOc1ccc(Cl)cc1C(C)(C)C.O=C(O)C(=O)O` reads 1.96%; that for `Cc1ccc(N(CCCCN2C(=O)c3ccccc3C2=O)C(=O)c2cccs2)cc1`, -67.3%. The result for `COc1ccc(C(CNC(=O)c2ccc(Cl)c(NC(=O)c3cccs3)c2)N2CCCC2)cc1` (stereo not shown) reads -70.9%; that for `Clc1cccc(CN2CCc3c([nH]c4ccccc34)C2)c1`, -31.9%.

Turning to `CCn1c(SCC(=O)NNC(=O)c2ccccc2)nnc1-c1ccncc1`, the “hERG current change (%, negative = inhibition) at 10uM” value was -5.25%. The same measure for `Cc1ccc(C(=O)NCCNC(=O)COc2ccccc2Cl)cn1`: 6.95%; for `CC(=O)N1CCc2[nH]c3ccccc3c2C1`: 4.55%. The result for `O=C1CSC(=S)N1Cc1cccnc1` reads -2.25%; that for `Cc1ccc(SCc2ccc(C(=O)N3CCCCC3)cc2)cc1`, 1.58%; that for `Cc1cc(C(=O)N2CCOCC2)ccc1[N+](=O)[O-]`, 9.19%. The result for `COC(=O)c1cccc(C23CC4(C2)[C@H](CN(Cc2cccnc2)[C@@H]4c2ccccc2)C3c2ccccc2)c1` (stereo partly shown) reads 8.51%; that for `CNC(=S)N1CCN(c2ccc(Cl)c(Cl)c2)CC1`, -6.17%; that for `CCCCCOc1ccc(NC(=O)C(=O)NCCCn2ccnc2)cc1`, 2%.

Consider `CCOc1ccc(C(C)NC(=O)c2ccc3c(c2)NC(=O)C(C)S3)cc1OCC` (stereo not shown), for which the “hERG current change (%, negative = inhibition) at 10uM” value is 1.73%. The same measure for `COc1ccc(CN2CCN(c3ccccn3)CC2)cc1OCc1ccccc1`: -67.9%. The same measure for `CCN(CC)S(=O)(=O)c1cc(NC(=O)Cc2n[nH]c(=O)c3ccccc23)ccc1C`: -21.2%. The result for `CC(C)Cc1ccc([C@H](C)C(=O)O)cc1` reads 7.11%; that for `CCc1ccccc1N(C(C)=O)c1nc(CCl)cs1`, 6.77%.
